Results from ChEMBL document CHEMBL4513216, “Probing the Open Global Health Chemical Diversity Library for Multistage-Active Starting Points for Next-Generation Antimalarials” (ACS Infect Dis, 2020).
Among all 68,000 compounds or so, about 2,700 (4%) showed an effect of 50% or more. The full list was thinned out, with strong results kept by preference.

Test system: Plasmodium berghei
Test: Screen against P. berghei liver stage (PbLuc), transformed with Luciferase, at 2uM
Type: functional, HepG2
Conditions: tested at 2 uM

SMILES	INHIBITION [%]
CCNC(=O)[C@@H]1C[C@@H](NC(=O)c2cccn2C)CN1CCCSC	29.89
Cc1nc[nH]c1CN(C)CC1CCCN(CCc2ccc(Cl)cc2)C1 (stereo not drawn)	-9.17
CC(=O)N1CCC2(CC1)COCCN2CCN(C)C	0.04
CCCOCC(=O)N1CCc2c(cccc2S(=O)(=O)N2CCOCC2)C1	53.05
C=C(C)CN1CCC(c2n[nH]c(C3CC3)n2)CC1	52.98
O=C1CCCCCN1Cc1ncnn1Cc1c(F)cccc1Cl	29.98
CCOc1ccc2[nH]c(=O)c(CN3CCN(S(N)(=O)=O)CC3)cc2c1	43.05
CC(C)N1CCOC(c2ccnc(N(C)C)n2)C1 (stereo not drawn)	-2.41
Cc1nn(C)c(C)c1CCC(=O)NCC1(C(N)=O)CCOCC1	25.73
O=C(NCCCO)c1cc(-c2ccc3c(c2)CCO3)n[nH]1	-56.16
Cc1cccc(C(=O)N2CCCC(Cc3cncc4ccccc34)C2)n1 (stereo not drawn)	33.77
O=C(NCCOc1ccc(Cl)cn1)Nc1ccccn1	-65.52
c1cnn([C@@H]2CN(Cc3nccs3)[C@@H]3CCCO[C@@H]32)c1	13.61
N#Cc1c(-c2ccccc2)csc1N	30.76
CN(CCc1ccccc1)Cc1cc(C(=O)N2CCSCC2)no1	72.05
CN(C)C(=O)CCC(=O)N1CCC2(CC1)COC2	15.02
Cc1cc(C(F)(F)F)n2nc(C3CCCN3C3CCSCC3)cc2n1 (stereo not drawn)	36
CN(C)c1cc(CNC(=O)c2ccccc2Cl)ccn1	17.19
CCNc1cc2c(nn1)CCN(C(=O)c1cccc3c1OCO3)C2	1.63
CCN1CCc2c(CNC(=O)c3nccn3C)cncc2C1	10.71
c1cc(-c2nnn3c2COC(CNCc2nccs2)C3)ccn1 (stereo not drawn)	16.87
Cc1nn(C)c(C)c1C1CCCN1Cc1nc(C2CC2)no1 (stereo not drawn)	-38.96
CS(=O)(=O)NCC(Cc1cccc(F)c1)N1CCNC1=O (stereo not drawn)	22.27
O=C1CC2(CCN(S(=O)(=O)C3CC3)C2)CN1c1cncnc1 (stereo not drawn)	34.34
O=C(NCC1CCCOC1)c1ccc(-c2cccs2)[nH]c1=O (stereo not drawn)	38.67
COCc1cncc2c1CCN(Cc1cnn(C)c1)C2	53.98
CC(C)CC(NC(=O)c1ccc[nH]1)C(=O)N1CCC(CO)CC1 (stereo not drawn)	20.3

SMILES	INHIBITION [%]
CC(C)n1nnnc1-c1ccc(NC(=O)CC(F)(F)F)cc1F	-16.15
Cc1ccc(NC(=O)[C@H]2C[C@H](C(=O)O)CN(CC3CC3)C2)cn1	38.15
COCCn1cncc1-c1nc2c([nH]1)CC(C)(C)CNC2=O	8.54
COC(=O)NCC(=O)N1CCCn2nc(CN3CC[C@H](F)C3)cc2C1	52.85
CS(=O)(=O)NC(=O)c1cnc2c(cnn2C2CCCC2)c1	64.35
Nc1ncccc1CN1C[C@@H](C(=O)O)[C@H](c2cccc(F)c2)C1	1.22
CN(C)C(=O)CN1C[C@H]2CCN(Cc3ccccc3)CC[C@H]2S1(=O)=O	-10.78
Cc1nc(CN(C)CC2CCCN(CCc3ccc(Cl)cc3)C2)no1 (stereo not drawn)	-7.76
O=C(NCc1nnc2ccccn12)N1CCOC(c2ccsc2)C1 (stereo not drawn)	63.39
NC(=O)CN1CCCC1c1csc(Nc2cnccn2)n1 (stereo not drawn)	-20.73
CSCC(=O)N1CCCC(CCC(=O)N(C)CCc2ccccn2)C1 (stereo not drawn)	28.62
COc1ccc(CN2CCC=C(C(C)NC(C)=O)C2)cc1 (stereo not drawn)	60.13
O=C(NC1CC1)c1nc(Cn2c(C(F)F)nc3ccccc32)no1	29.87
CC(C)c1noc(CCC(=O)NC2CCS(=O)(=O)C2)n1 (stereo not drawn)	17.19
NC(=O)N1CC2(CCNCC2)c2cc(Cl)ccc21	6.12
c1csc(CN2C[C@@H](n3cccn3)[C@H]3OCCC[C@H]32)c1	51.85
N#CCCn1nc(C(F)(F)F)c2c1CCCC2	17.01
N#CCCN(CC1CCOC1)Cn1ccc(-c2cccs2)n1 (stereo not drawn)	-42.48
c1ccc2oc(CCCN3CCCC3c3noc(C4CC4)n3)nc2c1 (stereo not drawn)	18.86
CSCCC(=O)NCc1cc2n(n1)CCCN(C1CCCCC1)C2	-12.95
Cc1oc(-c2ccsc2)nc1CN1CC[C@@H]2CCCC[C@H]2C1	54.49
O=C1COC2(COCCN(c3ccccn3)C2)CN1c1cccc(F)c1 (stereo not drawn)	16.2
CC(=O)N1CCCN(CCn2nc3ccccn3c2=O)CC1	52.66
CC(Sc1nnnn1C1CCOCC1)C(=O)NC1CCCCC1 (stereo not drawn)	-33.07
CC1CN(CC(=O)NCc2ccc(F)cc2)CCN1c1nccs1 (stereo not drawn)	-4.29
Cc1cccc(C(=O)N2CCCCC2c2[nH]ncc2S(C)(=O)=O)c1 (stereo not drawn)	52.69
